Screens (PubChem BioAssay)
ERG Ets-DNA blk = inhibitors of human ERG Ets domain-DNA interaction; fluorescence polarization, His-ERG Ets domain / labelled DNA; Potency, µM (titrated, usually from 76.9 µM), inactives show at the top dose FP activity, negative = inhibition, actives largely listed as inhibitors; 370,000 compounds, 0.028% hits; AID 624246; active = well fitted inhibition curve with a large enough effect in the polarisation, with a control signal flat; inconclusive = small, poorly fitted or top-dose-only effect, or effect the other way, or a change in a side signal; inactive = no such curve, though single readings can be large or run the other way; the % refers to the polarisation;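 also: polarization taken with two DNA probes labelled with fluorescein and Texas red; potency is read from the fitted curve at half-maximal effect; % of control where 0% means no effect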
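His-tagged ERG Ets domain (1 uM in the protein solution; 300mM KCl, 50mM Tris-HCl, 1mM EDTA, 1mM DTT, pH 7.5) received compound, then a probe mix of 5 nM fluorescein-DNA and 100nM Texas-615-DNA. Fluorescence polarization was read for both dyes.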
DRD3 agonist = activates the human D3 dopamine receptor; max activation, %; 410,000 compounds, 0.58% hits; AID 652048; D3R DiscoveRx beta-arrestin cells, luminescence, 90 min; in the data active = max activation above about 30%; also: 0% is about no effect
Target sequence (P35462 whole entry, looked up): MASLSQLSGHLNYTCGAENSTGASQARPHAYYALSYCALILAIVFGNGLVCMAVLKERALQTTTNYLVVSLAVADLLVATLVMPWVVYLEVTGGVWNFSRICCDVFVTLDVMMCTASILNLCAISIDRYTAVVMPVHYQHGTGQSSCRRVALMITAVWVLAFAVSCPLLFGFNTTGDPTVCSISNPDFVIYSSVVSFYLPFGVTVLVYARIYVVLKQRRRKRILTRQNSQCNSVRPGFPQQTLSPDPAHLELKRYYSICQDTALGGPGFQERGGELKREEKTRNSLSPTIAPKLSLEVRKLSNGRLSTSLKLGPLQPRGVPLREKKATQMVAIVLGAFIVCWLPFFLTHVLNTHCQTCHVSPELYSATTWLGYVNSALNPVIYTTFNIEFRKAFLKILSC
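Agonist mode: compounds and dopamine controls were applied to plated cells for 90 min at 37 degrees C after an overnight attachment at 1500 cells/well. Luminescent read-out followed 30 - 60 minutes at room temperature with DiscoveRx detection reagent.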
D1 ag = human D1 receptor agonism; P21728; HEK293 T-REx D1 cells, calcium flux, agonist mode; activation, % at 2 µM; 360,000 compounds, 1% hits; in the data active = activation above about 30%; also: 0% is about no effect
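Tetracycline-induced HEK293 TREx D1 cells, force-coupled to calcium signalling, were dye-loaded with a no-wash calcium kit. Compound was pin-added after a 10 s baseline. Fluorescence was read kinetically at 1 cycle/s for 180 s, with calcium rises flagged as agonism.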
D1 PAM = enhances dopamine response at the human D1 receptor | P21728 | HEK293 TREx D1 cells, calcium flux, dopamine EC20 potentiation | potentiation, % at 10 µM | 360,000 compounds, 0.036% hits; in the data active = potentiation above about 30%; also: 0% is about no effect
DRD3 antagonist = blocks the human D3 dopamine receptor; D3R cells, DiscoveRx beta-arrestin luminescence, antagonist mode; active compounds read low; max response, negative = inhibition, %; 360,000 compounds, 2.5% hits; in the data active = max response below about -50%; inconclusive = no clear call, values can overlap the other calls; also: % is scaled to controls: 0 for no effect and ±100 for the full control effect
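Cells expressing the human receptor were seeded at 1500 cells/well, incubated overnight at 37 degrees C in 5% CO2, then exposed to library compounds with dopamine controls for 90 minutes at 37 degrees C before luminescent detection.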
D1 antag = human D1 dopamine receptor antagonism; P21728; HEK293 TREx D1 cells, calcium flux, dopamine EC80; active compounds read low; activity change, negative = inhibition, % at 10 µM; 360,000 compounds, 3.2% hits; AID 504652; in the data active = activity change below about -30%; also: % is scaled to controls: 0 for no effect and ±100 for the full control effect
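HEK293 T-REx cells expressing inducible, force-coupled D1 receptor; no-wash Ca dye, 30–90 min RT. Cmpd → 180 s read at 1 Hz → EC80 DA → 180 s read.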
* hit, by the source's call; u = inconclusive; x = no result shown; ! = not confirmed by another sample. Rows were chosen to be rich in hits. Some 6.1% of all compounds tested hit in one or more screens of this group.

SMILES | ERG Ets-DNA blk | DRD3 agonist | D1 ag | D1 PAM | DRD3 antagonist | D1 antag
COc1cccc(N(C(=O)c2ccco2)c2nc(-c3sc(NC(=O)c4ccco4)nc3C)cs2)c1 | -3.1% | 32.1* | 3.6 | -2.6 | 76.9 | 3.4
COc1ccc(-c2coc3c(C(=O)NCCc4ccccc4)cccc23)c(C)c1 | x | 2.0 | x | x | -13.6 | x
Cc1ccc(-c2ccc(S(=O)(=O)NCC3CCCO3)cc2)cc1 (stereo not drawn) | -15.6% | 2.2 | 8.4 | -6.0 | 15.0 | -31.6*
COc1ccc(C2=NN(C)C(=NCc3ccccc3)SC2)cc1 | 0.5% | -7.8 | 3.5 | -0.7 | 10.4 | 4.0
COc1cc(NC(=O)c2cc(OC)c(OC)c(OC)c2)ccc1NC(=O)c1cccs1 | 2.1% | 2.6 | -0.1 | -4.0 | -7.0 | -19.5
COc1ccccc1NS(=O)(=O)c1cc(C(=O)N2CCN(C(=O)c3ccco3)CC2)ccc1F | -4.0% | 3.8 | x | x | 10.6 | x
CCc1ccccc1NC(=O)CN1CCCN(Cc2cc(C)ccc2C)S1(=O)=O | -0.6% | 7.1 | 32.6* | 4.8 | x | -10.9
CC1(C)SC(=S)N(/N=C/c2ccccc2)C1N(O)C(=O)Nc1ccc([N+](=O)[O-])cc1 (stereo not drawn) | 8.3% | 1.2 | 19.4 | -3.4 | -56.1* | -36.6*
O=C1C(Nc2ccc(O)cc2)=C/C(=N/S(=O)(=O)c2cccs2)c2ccccc21 | -7.6% | -31.4 | 12.7 | -4.3 | -85.4* | -7.3
COc1ccc2[nH]c3c(c2c1)CCN1C(=O)N([C@@H](C)C(=O)NC2CCCC2)C(=O)[C@]31C | 8.8% | 8.4 | 1.4 | 0.4 | 0.0 | -15.5
Cc1ccc(NC2=CC(=O)CC(C)(C)C2)cc1F | -3.0% | 8.5 | -0.2 | 0.6 | 5.0 | -18.4
COc1ccc(NS(=O)(=O)c2ccc3c(c2)CCN3C(=O)C2CC2)cc1OC | -0.6% | 1.7 | 16.7 | -2.9 | x | -32.8*
CC(=O)Nc1ccc(NC(=O)C(C)OC(=O)c2cccs2)cc1 (stereo not drawn) | -9.7% | -3.1 | 0.5 | -13.1 | -3.4 | -37.4*
Cc1csc(NC(=O)c2ccc(COc3ccccc3)o2)n1 | -0.5% | 0.3 | 14.5 | -9.1 | 9.5 | -35.3*
COc1ccc(N(Cc2ccccc2)C(=O)CSc2nnc(Cn3nnc4ccccc43)o2)cc1 | 1.3% | -2.0 | 4.4 | 3.2 | -6.2 | 10.5
COc1cccc(-c2c(-c3cc(OC)cc(OC)c3)n(C)c3ccc(-c4ccc5[nH]ccc5c4)cc23)c1 | 9.5% | 32.4* | 0.4 | 0.6 | 30.0 | x
Cc1nn2c3c(cnc2c1-c1ccc(Cl)cc1)C(=O)CC(c1ccco1)C3 (stereo not drawn) | 18.1% | 0.1 | 5.5 | 0.3 | -51.6* | -12.3
CCn1c(C(=O)N2CCC(Cc3ccccc3)CC2)cc2sccc21 | -2.8% | 3.4 | 6.3 | -1.6 | 2.2 | 4.1
CCc1nnc(NC(=O)CN2C(=O)/C(=C/c3ccc(OC)c(OC)c3)SC2=S)s1 | x | x | 2.0 | 4.4 | x | 33.8
Fc1cccc(CN2CCC(Cc3ccccc3)CC2)c1 | -2.9% | -4.6 | -4.1 | -5.9 | -52.6* | 10.9
CN1[C@@H](CC(=O)c2ccccc2)CCC[C@H]1C[C@H](O)c1ccccc1 | 0.2% | -91.0 | 8.1 | -4.6 | -74.8* | -8.7
COc1cc(O)c(C(=O)/C=C/c2ccccc2)c(OC)c1 | 13.7% | 3.8 | 1.6 | -3.0 | 38.5 | -55.6*
O=C(Nc1ccccc1)c1ccc(Nc2c([N+](=O)[O-])cc([N+](=O)[O-])c3ccccc23)cc1 | -9.8% | -12.7 | 4.3 | -4.5 | -67.5* | -3.4
CCCCNCCCOc1cccc(Cl)c1 | -6.8% | -33.7 | -0.6 | -5.7 | -80.2* | 3.1
Cc1cccc(CSc2nc(N)c(C#N)c(-c3cccs3)c2C#N)c1 | 14.1% | 1.9 | 11.8 | 2.4 | 7.7 | 8.4
SMILES | ERG Ets-DNA blk | DRD3 agonist | D1 ag | D1 PAM | DRD3 antagonist | D1 antag
c1ccc(COc2ccc(CNCc3cccs3)cc2)cc1 | -3.9% | -9.3 | 129.1* | 41.9* | -19.0 | -7.2
COc1cc(/C=C/c2cc(OC(C)=O)c3ccccc3n2)c(OC(C)=O)c([N+](=O)[O-])c1 | -9.5% | -13.1 | 2.0 | -0.8 | -82.2* | -10.8
CCOC(=O)C(CC)/C(C)=N/NC(=O)c1ccc([N+](=O)[O-])cc1 (stereo not drawn) | x | -4.5 | 0.5 | 0.1 | -64.5* | 5.2
COc1cccc(C(=O)NCCN2CCN(c3ccccc3)CC2)c1 | -9.2% | 18.7 | 0.7 | -1.6 | u | -1.2
O=C(O)c1ccccc1SCC(=O)N1CCOCC1 | -4.3% | 11.5 | 0.7 | -4.5 | 14.2 | -25.1
NC(=O)CC(NC(=O)Cc1cccc2ccccc12)c1ccc(NCc2ccc(F)cc2)c([N+](=O)[O-])c1 (stereo not drawn) | -9.0% | -34.6 | 2.5 | 2.9 | -59.7* | 18.7
Cc1csc(NC(=O)c2cccnc2)n1 | 0.2% | 4.4 | -1.6 | -7.7 | 8.6 | -36.1*
O=C(Nc1ccccc1N1CCOCC1)C1=NN(c2c(F)c(F)cc(F)c2F)C(=O)CC1 | -0.1% | 2.3 | 1.0 | -1.1 | 38.9 | -7.0
CCN=C1S/C(=C\c2cc(Br)c(O)c(OC)c2)C(=O)N1CC | 26.0% | 8.6 | 20.8 | 0.7 | 1.4 | 0.7
Cc1cccc(CC(C)NC(=O)c2cc(COc3ccc(C)c(C)c3)on2)n1 (stereo not drawn) | -3.5% | -12.5 | 1.7 | 1.9 | u | -24.1
COc1ccc(C(=O)Nc2cnc3ccccn3c2=O)cc1 | -6.4% | 4.5 | 1.7 | -0.1 | 16.3 | -77.3*!
O=C(Nc1ccc(Br)cc1)C1CCN(S(=O)(=O)c2cccc3nsnc23)CC1 | -1.8% | -4.8 | 8.0 | -1.3 | x | -33.4*
Cc1nn(CC(=O)N2CCN(c3ccccn3)CC2)c(=O)c2cc3sccc3n12 | 4.0% | 0.6 | 0.2 | -3.3 | -2.4 | -2.0
O=S(=O)(N1CCCCC1)N1CCN(c2cc(Cl)ccc2Cl)CC1 | 7.7% | -6.6 | 11.9 | 1.9 | 4.2 | 17.6
O=C(NC1CCN(Cc2ccccc2)CC1)c1ccc(CS(=O)c2ccc(F)cc2)o1 (stereo not drawn) | 6.3% | -12.1 | -0.2 | -0.8 | u | -20.6
CN1CCc2nc(SCC(=O)Nc3cccc(F)c3)c(C#N)c(-c3cccs3)c2C1 | -2.3% | -27.1 | 11.6 | -3.8 | -50.3* | -9.0
C/C(=N\OC(=O)Nc1ccc(Cl)cc1)c1ncc(C(F)(F)F)cc1N1CCOCC1 | 1.8% | -0.8 | 0.2 | -3.0 | -16.6 | 8.1
O=C(Nc1ccc(C(=O)O)cc1)Nc1ccc([N+](=O)[O-])cc1 | -12.8% | 3.7 | 6.2 | -3.2 | -11.3 | 6.9
C[C@H](CO)N1C[C@H](C)[C@@H](CN(C)C(=O)Nc2ccccc2)Oc2ccc(NS(=O)(=O)c3ccccc3)cc2C1=O | 0.1% | -3.0 | x | x | 8.2 | x
